Laboratory results from PubChem BioAssay (NCI).
Compounds without any hit were thinned out: in the full panel of roughly 83,000, 20% have a hit.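 For each line, cells grew in 96-well plates with the test compound present at a single concentration for 48 hours.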 Values without a mark were called inactive. Calls of active or inactive are those of the source. Rule for the calls: active = growth percent below 10; inactive = the rest.

System: MDA-MB-468 breast
Test: NCI-60 one-dose screen, 48 h (100 = growth as untreated, 0 = no growth, -100 = all killed)

Cc1nnc([S-])o1.[Au+].c1ccc([PH+](c2ccccc2)c2ccccc2)cc1
growth (10 µM unless noted): -6.44% (active)

COc1ccc(O)c2c(=O)c3c(OC)cc4c(c3oc12)[C@@H]1C=CO[C@@H]1O4
growth (10 µM unless noted): -63.2% (active)

Cc1c(O)c(CN(CCCl)CCCl)cc(CN(CCCl)CCCl)c1O
growth (10 µM unless noted): 84.4%

S=C(SSC(=S)N1CCCCC1)N1CCCCC1
growth (10 µM): 98.1%
growth (100 µM): -62.8% (active)
